# Source: PubChem BioAssay
# Tested on: Sam68 (KHDRBS1)
# Experiment: Sam68 small-molecule binders, primary screen, biochemical, small-molecule microarray, 635 nm fluorescence (AID 1125);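 further: score merges 667 nm channel intensity with signal to noise over triplicate slides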
# Settings: small-molecule microarray binding, higher = more signal
row,Structure (SMILES),composite z-score
1,CCCCC=C[C@@H](NC(=O)c1ccc(C(F)(F)F)cc1)c1ccccc1,-0.0265
2,CC(c1ccccc1)C(O)C1C=CC2C(=O)N(c3ccccc3)C(=O)C2N1Nc1ccc(C#N)cc1 (stereo unspecified),1.34
3,CC(C)(C)N1CC=CC23O[C@@H]4/C=C\CCCOC(=O)C4[C@H]2C(=O)N(CCCCCCO)[C@@H]3C1=O (stereo partly specified),-1.35
4,COc1ccc(C(O)C2C=CC3C(=O)N(C)C(=O)C3N2Nc2ccc([N+](=O)[O-])cc2[N+](=O)[O-])cc1OCc1ccccc1 (stereo unspecified),1.32
5,C=CC[C@]1(C(=O)N(C)C)COC(c2ccc(OCCCO)cc2)=N1,1.25
6,C[C@@H](OCc1ccccc1)C1NC(=O)[C@@]23C(=O)N[C@@H](Cc4ccccc4)C2[C@H](C)[C@@]2(C)O[C@H]2C3/C=C/C/C=C\CNC(=O)[C@H](Cc2ccccc2)NC1=O (stereo partly specified),-0.24
7,COc1ccc([Si](C)(C)[C@H]2[C@H](CCO)O[C@@]3(C(=O)N(Cc4ccc(N5CCOC5=O)cc4)c4ccccc43)[C@@H]2C)cc1,0.968
8,C=CCC(OC(C)=O)[C@@H]1[C@@H](N(Cc2ccc(-c3ccccc3)cc2)C(=O)c2ccc(C)cc2)c2cc(OCCCO)ccc2N1C(=O)c1ccc2ccccc2c1 (stereo partly specified),-0.15
9,CC(C)C(=C=CC[C@@H](O)c1cccc(OCCO)c1)CCO,0.0316
10,COCCOC(=O)N1C(=O)[C@@]2(c3cc(C#CC4(O)CCCCCC4)ccc31)[C@H](c1ccc(OCCO)cc1)N1[C@H](c3ccccc3)[C@H](c3ccccc3)OC(=O)[C@H]1[C@@H]2C(=O)N1CCCCCCC1,1.31
11,Cc1ccc(F)cc1S(=O)(=O)N[C@@H]1CCN(Cc2ccc3[nH]ccc3c2)C1,0.605
